This passage reports morphology score and SARS-CoV-2 infection rate results from the supplement of paper PMC13380429.

In assay [1] the test system is Vero E6 infected with SARS-CoV-2. Briefly: morphology score (similarity to uninfected cells); higher = more like uninfected cells. Particulars: 24 h.
Assay [2] shares this test system. Briefly: SARS-CoV-2 infection rate relative to infected DMSO; higher = more infection, active = 60 or less. Particulars: 24 h.

In assay [1], `CCc1nc2c(C)nc(C)cc2n1-c1ccc(CCNC(=O)NS(=O)(=O)c2ccc(C)cc2)cc1` [grapiprant] (10 µM) displayed a morphology score of 0.243. Also, the SARS-CoV-2 infection rate in assay [2] is 93.5% (inactive).

For `C=C(C)[C@H]1CN[C@H](C(=O)O)[C@H]1CC(=O)O` [kainic-acid] (10 µM), the morphology score in assay [1] turned out to be 0.338. In assay [2], the SARS-CoV-2 infection rate is 79% (inactive).

`OCCC#Cc1nc(-c2ccc(F)cc2)c(-c2ccncc2)n1CCCc1ccccc1` (10 µM): the morphology score in assay [1] is 0.0292. Besides, the SARS-CoV-2 infection rate in assay [2] is 101% (inactive).

Compound `COc1ccc2[nH]cc(C3=CCNCC3)c2c1` (10 µM) registered a morphology score in assay [1] of 0.191. The SARS-CoV-2 infection rate in assay [2] was 104% (inactive).

In assay [1], `N[C@]1(C(=O)O)CC[C@@H](C(=O)O)C1` (10 µM) showed a morphology score of 0.188. Also, in assay [2], the SARS-CoV-2 infection rate was 82% (inactive).

Compound `CN1CCN(C2=Cc3ccccc3Oc3ccc(Cl)cc32)CC1` (10 µM) yielded a morphology score in assay [1] of 0.217. Also, the SARS-CoV-2 infection rate in assay [2] is 106% (inactive).

In assay [1], `O=C(N/N=C/c1ccc(O)c(O)c1)c1cc2ccccc2cc1O` [dynasore] (10 µM) returned a morphology score of -0.107. Moreover, in assay [2], the SARS-CoV-2 infection rate is 108% (inactive).

Take `OC[C@H]1O[C@@H](Oc2cc(O)cc(/C=C/c3ccc(O)cc3)c2)[C@H](O)[C@@H](O)[C@@H]1O` [polydatin] (10 µM): in assay [1], the morphology score was 0.0104. Besides, in assay [2], the SARS-CoV-2 infection rate is 104% (inactive).

Consider `Cc1nnc2n1-c1sc(CCC(=O)N3CCOCC3)cc1C(c1ccccc1Cl)=NC2` [apafant] (10 µM), for which, in assay [1], the morphology score was -0.0825. Also, the SARS-CoV-2 infection rate in assay [2] is 112% (inactive).

Take `CCCCCCCCc1ccc(CCC(N)(CO)CO)cc1` [fingolimod] (10 µM): the morphology score in assay [1] amounted to 0.717. The SARS-CoV-2 infection rate in assay [2] was 26.5% (active).

In assay [1], `Cc1cccc(-c2n[nH]cc2-c2ccc3ncccc3n2)n1` [repsox] (10 µM) returned a morphology score of 0.188. Moreover, in assay [2], the SARS-CoV-2 infection rate is 97% (inactive).

In assay [1], `NCC(CC(=O)O)c1ccccc1` (centres undefined) [fenigam] (10 µM) came in with a morphology score of 0.256. Moreover, in assay [2], the SARS-CoV-2 infection rate is 89% (inactive).
